Screening data from PubChem.
This is a sample that favours compounds with a hit; in the whole collection about 7.9% have one here.
MCF10A rereplic: inducers of DNA re-replication in MCF 10A breast cells. MCF 10A DNA re-replication, Hoechst nuclear intensity, 48 h. Potency, µM (series often up to 46.1 µM), for inactives: at the highest dose activity, positive = re-replication, hits mostly activators. 350,000 tested, 2.9% active. AID 624296; further: % of control where 0% means no effect; nearly all actives have a fitted effect of over 50% in size
KB-V1 cytotox: kills drug-selected multidrug resistant KB-V1 cells | 400,000 tested, 3.4% active | KB-V1 MDR cells viability, CellTiter-Glo, 72 h | Potency, µM (highest dose often 46.1 µM), actives largely listed as cytotoxic; further: on the % scale 0 is the no-effect control and ±100 the full control effect; nearly all actives have a fitted effect of over 60% in size
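Potencies derive from concentration-effect curves fitted to normalized luminescence (CellTiter-Glo) of KB-V1 cells treated for 72 h at 37 degrees C in phenol-red-free DMEM containing 10% FBS.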
KB-3-1 tox: KB-3-1 parental cell cytotoxicity; KB-3-1 viability, CellTiter-Glo ATP luminescence, 72 h; Potency, µM (series often up to 46.1 µM), actives largely listed as cytotoxic; 400,000 tested, 1.4% active; further: on the % scale 0 is the no-effect control and ±100 the full control effect; nearly all actives have a fitted effect of over 60% in size
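Luminescent ATP read-out (CellTiter-Glo) measures survival of drug-naive KB-3-1 cells after 72 h compound exposure at 37 °C. Titration series was screened from lowest to highest concentration, with DMSO vehicle plates as background controls.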
HT1080-NT tox: kills 2HG-producing HT-1080-NT fibrosarcoma cells; HT-1080-NT fibrosarcoma viability, CellTiter-Glo ATP luminescence, 48 h; Potency, µM (top dose mostly 46.1 µM), for inactives: at the top dose activity, negative = less viability, hits mostly cytotoxic; 360,000 tested, 1.6% active; AID 686970;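 further: NT is the 2HG producing partner of a matched IDH1 knockdown line; 0% = DMSO-treated cells and -100% = media-only wells without cells; nearly all actives have a fitted effect of over 55% in size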
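Read-out is CellTiter-Glo luminescence after 10 minutes at room temperature, following 48 hours' compound treatment of HT-1080-NT cells (750 cells/well, RPMI, 5% FBS, 37 degrees C).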
HT1080 IDH1KD tx: HT-1080 IDH1 knockdown cell toxicity (counter line) | HT-1080 IDH1 knockdown viability, ATP luminescence, 48 h | Potency, µM (series often up to 46.1 µM), without a hit: at the top dose activity, negative = toxicity, hits mostly cytotoxic | 360,000 tested, 2% active;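 further: 0% = DMSO wells and -100% = cell-free medium wells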
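Knockdown cells (IDH1KD HT-1080) received compounds 2 h after plating at 750 cells/well and were kept 48 h at 37 °C in 5% FBS RPMI. A CellTiter-Glo luminescence read gave % activity for curve fitting.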
SW480 rerep: induces DNA re-replication in SW480 colon adenocarcinoma cells | SW480 DNA re-replication, Hoechst DNA content imaging, 48 h | Potency, µM (highest dose often 46.1 µM), inactives show at the top dose re-replication activation, hits mostly activators | 340,000 tested, 1.8% active | AID 624297; further: % of control where 0% means no effect; nearly all actives have a fitted effect of over 55% in size
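Quantitative HTS format with DMSO vehicle controls; 48 hr drug incubation at 37 C, then 40 min Hoechst staining and scanning imager measurement at 405 nm excitation.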
An asterisk follows results filed as active; i = inactive; ? = inconclusive; · = not tested or not shown; [ ] = another dose, or the depositor's remark. The call rests on the fitted dose curve; in most records, active means well fitted curve in the direction sought with a large enough effect; inconclusive means small, poorly fitted or top-dose-only effect, or another doubt; inactive means no such curve, though single readings can be large; an effect the other way counts as inactive or inconclusive. Potency means the concentration at half of the fitted maximal effect.

SMILES | MCF10A rereplic | KB-V1 cytotox | KB-3-1 tox | HT1080-NT tox | HT1080 IDH1KD tx | SW480 rerep
CCc1cc(=O)oc2cc(C)cc(OC(C)C(=O)NCc3ccccn3)c12 (stereo unspecified) | 1.7% | i | i | 0.6% | -6.7% | -2.5%
O=C(CCCCCn1c(=S)[nH]c2cc3c(cc2c1=O)OCO3)N1CCN(C2CCCCC2)CC1 | ? | 20.6µM* | i | -3.9% | -0.2% | ?
COc1ccc(C(=O)NN=C(Cc2ccccc2)Cc2ccccc2)cc1OC | ? | ? | i | 5.0% | 4.4% | ?
Cc1ccc(C)c(N(CC(=O)Nc2ccc(-c3nc4ccc(C)cc4s3)cc2)S(C)(=O)=O)c1 | ? | ? | i | -11.1% | -25.5% | ?
Cn1c(SCC(=O)N2CCc3ccccc32)nnc1C1CC1 | -3.6% | i | i | 12.6% | 17.5% | -4.2%
CCC(C)Nc1c2c(nc3c(-c4ccccc4)c(C)nn13)CCC2 (stereo unspecified) | ? | 9.2µM* | i | -19.2% | ? | 2.0%
COc1ccccc1NC(=S)N1CCN(C(=O)c2ccco2)CC1 | 11.3% | i | i | -0.1% | -5.3% | 2.5%
COc1ccc(COC(=O)C2=C(C)NC(=O)NC2c2cc(OC)ccc2OC)cc1 (stereo unspecified) | 0.517µM* | i | i | -0.7% | -4.2% | -11.2%
Cc1nn(Cc2ccc(F)cc2)c(C)c1NC(=O)c1cnn2c1NC(c1ccccc1)CC2C(F)(F)F (stereo unspecified) | -2.0% | i | i | 9.9%[9.24 µM] | -1.5% | 0.4%
O=S(=O)(N[C@H]1C[C@@H](NS(=O)(=O)OCC(Cl)(Cl)Cl)C2CCCCC21)OCC(Cl)(Cl)Cl (stereo partly specified) | ? | i | ? | -7.6% | -10.8% | 26.4%
CC(Sc1nn(-c2ccc(F)cc2)c(=S)s1)C(=O)c1c(N)n(C)c(=O)n(C)c1=O (stereo unspecified) | 29.3% | 6.51µM* | ? | -17.9% | -17.0% | -5.7%
CCN(CC)CCC(=O)N1c2ccccc2Sc2ccc(NC(=O)OC)cc21 | 23.1µM* | i | i | -7.9% | -2.4% | ?
CCCCOc1ccccc1NC(=O)Cn1c(-c2nonc2N)nc2ccccc21 | 0.794µM* | 1.84µM* | 4.61µM* | 1.46µM* | 1.3µM* | ?
Cc1ccc(C)c(OCCn2cc(/C=C(/C#N)C(=O)NCC3CCCO3)c3ccccc32)c1 (stereo unspecified) | ? | 14.6µM* | i | -8.0% | -12.1% | 25.0%
CCCCCCCCCS(=O)(=O)Nc1cc(C)ccn1 | ? | i | i | -7.5% | -9.6% | -2.5%
O=C1NC[C@H](Cc2ccc(O)cc2)N(C[C@@H]2CCCN2C[C@H](Cc2ccc(O)cc2)N2C[C@H](Cc3ccccc3)N(CC3CCCCCC3)C(=O)C2=O)C1=O | · | i | i | -14.3% | -0.3% | ·
CC(=O)C1=NN(c2ccccc2)C(c2ccc3c(c2)OCO3)N1c1ccccc1 (stereo unspecified) | 8.2µM* | i | ? | -20.9% | -29.3% | 5.8µM*
Nc1c2c(=O)oc(-c3ccccc3)cc2nn1-c1ccccc1 | ? | 11.6µM* | 23.1µM* | ? | ? | 16.4µM*
COc1ccc(-c2cc(-c3nnc(COC(=O)c4ccc(O)cc4)o3)c3ccccc3n2)cc1OC | ? | ? | i | ? | ? | ?
O=S(=O)(c1ccc(-c2cnc(C3CC3)o2)cc1)N1CCN(c2ccc(F)cc2)CC1 | · | i | ? | · | · | ·
O=C1NC(Cc2c[nH]c3ccccc23)C(=O)N1Cc1ccccc1 (stereo unspecified) | -12.9% | i | i | 3.8% | 15.4% | -1.2%
COc1ccccc1-c1nn2c(-c3ccco3)nnc2s1 | 19.4% | 10.3µM* | i | -2.5% | -16.8% | -8.5%
Cc1cc(C)nc(Nc2nc(C(N)Cc3ccc(F)cc3)cs2)n1 (stereo unspecified) | · | ? | ? | ? | 13µM* | ·
COc1cc(NC(=O)[C@H]2O[C@@H](n3ccc(N)nc3=O)[C@H](O)[C@@H]2O)cc(OC)c1OC | · | i | i | 22.9% | 16.9% | ·
O=C(CCn1c(=O)c2sccc2n(CC(=O)NCc2ccco2)c1=O)NCc1ccccc1 | -1.0% | i | i | 0.1µM* | -5.5% | 4.0%
SMILES | MCF10A rereplic | KB-V1 cytotox | KB-3-1 tox | HT1080-NT tox | HT1080 IDH1KD tx | SW480 rerep
N#Cc1ccc(NC(=O)Nc2ccc(Cl)cc2)cc1 | -1.8% | ? | 20.6µM* | 14.6µM* | ? | 1.5%
C[C@]12c3[nH]c4cc(-c5ccco5)ccc4c3CCN1C(=O)[C@@H](CC(=O)NCCC1=CCCCC1)C[C@@H]2C(=O)N1CCOCC1 | -10.7% | i | i | -17.1% | -22.8% | ?
CCCOC(=O)CSC1=C(C#N)C(c2ccccc2OCC)C(C#N)C(=O)N1 (stereo unspecified) | 2.7% | i | i | -14.2% | -8.3% | -2.9%
Cn1c2ccccc2c2cc(/C=N/NC(=O)c3ccccc3F)ccc21 | ? | i | i | ? | 18.4µM* | ?
O=C(COc1ncnc2c1cnn2-c1ccccc1)Nc1ccc(S(=O)(=O)N2CCCCC2)cc1 | 2.7% | 20.6µM* | i | -18.2% | -16.9% | -1.0%
Cc1ccc2nc3c(cc(C(=O)NCCCn4ccnc4)n3C)c(=O)n2c1 | 14.6µM* | i | i | 16.5% | ? | ?
CNC(=O)C(=O)NCC1OCCCN1S(=O)(=O)c1ccc2c(c1)OCCO2 (stereo unspecified) | ? | i | i | 8.9% | 9.7% | -3.5%
Cc1cccc[n+]1CCCCCCCCCC[n+]1ccccc1C | -1.6% | i | 1.46µM* | 15.2% | 4.3% | -22.3%
O=C1c2ccccc2C(=O)N1CC(=O)N1c2ccccc2Sc2ccccc21 | -7.1% | i | i | 12.2% | 9.1% | -2.2%
Cn1nnc(-c2ccc(OCc3ccccc3F)cc2)n1 | -0.4% | i | i | -3.5% | -13.1% | -6.7%
O=C1C2C(C(=O)N1/N=C/c1ccc(N3CCCCC3)o1)C1C=CC2C12CC2 (stereo unspecified) | 18.4µM* | ? | ? | 8.9% | 10.8% | ?
O=C(NCc1cccnc1)c1cc(Sc2cccc(Cl)c2)nc2ccccc12 | ? | 16.4µM* | ? | -14.6% | 0.1% | 0.8%
Cc1onc(-c2ccccc2)c1C(=O)OCC(=O)c1ccc(F)cc1 | · | ? | i | 2.9% | -0.5% | ·
COc1ccc(/C=C(\C#N)C(=O)OCC(=O)NCc2ccc(Cl)cc2)cc1 | 4.1% | · | · | · | · | 0.1%
O=C(NCC1CCCO1)c1cc(S(=O)(=O)N2CCOCC2)ccc1Cl (stereo unspecified) | -3.0% | i | i | 0.2% | 0.3% | 1.1%
N=C1CCCN1CC(=O)c1ccc(Cl)cc1 | 3.0% | i | i | 12.2% | 14.9% | -129.2%
Cn1cc(/C=N/n2cnc3sc4c(c3c2=O)CCCC4)c2ccccc21 | ? | 20.6µM* | ? | 1.5% | -1.1% | 18.4µM*
